{"source": "PubChem BioAssay AID2314", "about": "(National Center for Advancing Translational Sciences (NCATS), 2010)", "note": "The whole screen tested about 300,000 compounds, of which about 37,000 (12%) were called active. Cut-off read from the data, not from the text of the source: active = max response mostly above about 13% (no sharp cut-off); inactive = mostly below about 14%. This excerpt belongs to a sample that is enriched for actives.", "data": [{"assay": "Cycloheximide Counterscreen for Small Molecule Inhibitors of Shiga Toxin; note: read at 38.3 µM for the half of the compounds with a filed dose; 0% is about no effect", "details": "cell reporter, cycloheximide protein synthesis inhibition counterscreen; stronger effect = higher value", "values": [{"smiles": "O=C(Cn1ccc2cc(S(=O)(=O)N3CCCC3)ccc21)NCc1ccccc1", "max response": "12.1% (inactive)"}, {"smiles": "CCN(CC)S(=O)(=O)c1ccc(N2CCOCC2)c(NC(=O)C2COc3ccccc3O2)c1", "note": "(stereo not given)", "max response": "4.39% (inactive)"}, {"smiles": "O=C1CSC(=S)N1c1ccc(O)cc1", "max response": "0.99% (inactive)"}, {"smiles": "COc1ccccc1OCc1ccc(C(=O)NC(C)c2ccccc2)o1", "note": "(stereo not given)", "max response": "-0.796% (inactive)"}, {"smiles": "CCOc1cc(C)c(S(=O)(=O)NCc2ccccn2)cc1C", "max response": "-2.56% (inactive)"}, {"smiles": "CNc1ccc(SC#N)cc1", "max response": "-2% (inactive)"}, {"smiles": "COc1ccc(NC(=O)CCCNC(=O)Cn2cnc3sc4c(c3c2=O)CCCC4)cc1OC", "max response": "-1.82% (inactive)"}, {"smiles": "Cc1nn2c(c1-c1ccccc1)N=C(c1ccco1)CC2c1ccccc1", "note": "(stereo not given)", "max response": "20.9% (active)"}, {"smiles": "CC(C)N1CCC(N2CCN(Cc3cccnc3)CC2CCO)CC1", "note": "(stereo not given)", "max response": "-0.86% (inactive)"}, {"smiles": "CC(=O)c1c(C)[nH]c(C(=O)OCC(=O)Nc2sc3c(c2C#N)CCCC3)c1C", "max response": "-1.13% (inactive)"}, {"smiles": "O=C(COC(=O)Cn1cnc2ccccc2c1=O)NCC12CC3CC(CC(C3)C1)C2", "max response": "-1.91% (inactive)"}, {"smiles": "Cc1ccccc1-c1nnn(CC(=O)c2ccc(S(=O)(=O)N3CCCC3)cc2)n1", "max response": "0.345% (inactive)"}, {"smiles": "O=[N+]([O-])c1cccc(S(=O)(=O)NCc2ccccn2)c1", "max response": "-2.36% (inactive)"}, {"smiles": "Clc1ccccc1SCc1nc2ccccc2[nH]1", "max response": "52.8% (active)"}, {"smiles": "O=C(c1cc2sccc2n1Cc1ccc(F)cc1)N1CCc2ccccc21", "max response": "16.9% (active)"}, {"smiles": "CC(=O)Nc1ccc(NC(=S)NC(=O)/C=C/c2ccccc2)cc1", "max response": "4.54% (inactive)"}, {"smiles": "O=C(NCc1ccccc1)c1onc(CSc2nc3ccccc3[nH]2)c1C(=O)NCc1ccccc1", "max response": "-0.0609% (inactive)"}, {"smiles": "CCOCCCNC(=O)c1cn(CC(C)C)c(=O)c2c1c1ccccc1n2C", "max response": "1.59% (inactive)"}, {"smiles": "COC(=O)c1cccc(N(C(=O)c2ccco2)C(C(=O)NC2CCCC2)c2ccco2)c1", "note": "(stereo not given)", "max response": "-1.82% (inactive)"}, {"smiles": "COc1ccc(S(=O)(=O)Nc2ccc3c(c2)OCO3)cc1Cl", "max response": "1.12% (inactive)"}, {"smiles": "CCOC(=O)c1c(C)[nH]c(C)c1S(=O)(=O)NCCCc1ccco1", "max response": "-2.93% (inactive)"}, {"smiles": "Cn1c(=O)[nH]c(=O)c2c1[nH]c(=S)n2Cc1ccccc1", "max response": "-6.84% (inactive)"}, {"smiles": "CN1CCN(c2ccc(NC(=O)c3ccc4c(c3)[nH]c(=O)n4Cc3ccc(F)cc3)cc2)CC1", "max response": "-2.44% (inactive)"}, {"smiles": "COc1ccc(-c2cc3nc(C)c(CCC(=O)NC(C)CCc4ccco4)c(C)n3n2)c(OC)c1", "note": "(stereo not given)", "max response": "8.95% (inactive)"}, {"smiles": "COC(=O)c1cc(NC2c3ccccc3C(=O)N2c2ccc(Cl)cn2)cc(C(=O)OC)c1", "note": "(stereo not given)", "max response": "13.7% (active)"}, {"smiles": "Cc1ccc(NC(=O)COC(=O)C2C3CC4OC(=O)C2C4C3)cc1Cl", "note": "(stereo not given)", "max response": "6.04% (inactive)"}, {"smiles": "Cc1ccc(C(C(=O)NCC2CCCO2)N(C(=O)c2snc(C(N)=O)c2N)c2ccc(C(C)C)cc2)o1", "note": "(stereo not given)", "max response": "8.94% (inactive)"}, {"smiles": "NC(=O)N/N=C\\c1cccs1", "max response": "5.02% (inactive)"}, {"smiles": "CC1Cc2ccccc2N1C(=O)CSc1nnc(C2CC2)n1C", "note": "(stereo not given)", "max response": "-2.64% (inactive)"}, {"smiles": "COC(=O)[C@@H](Cc1ccccc1)NC(=O)NCCc1ccccc1", "max response": "6.92% (inactive)"}, {"smiles": "Cc1ccc(Nc2nc(-c3sc(NC(=O)c4ccccc4)nc3C)cs2)cc1", "max response": "8.35% (inactive)"}, {"smiles": "CN(CCO)c1ccc(/C=N/Nc2nncc3ccccc23)cc1", "max response": "26.2% (active)"}, {"smiles": "Cc1ccc(-c2noc(CNC(=O)c3ccoc3C)n2)cc1", "max response": "11% (inactive)"}, {"smiles": "CC(CNC(=O)c1ccc(Br)o1)NC(=O)c1ccc(Br)o1", "note": "(stereo not given)", "max response": "-3.59% (inactive)"}, {"smiles": "C=CCN(CC=C)S(=O)(=O)c1ccc(C(=O)Nc2nc3c(s2)CCc2ccccc2-3)cc1", "max response": "-6.15% (inactive)"}, {"smiles": "Cc1cccc(NS(=O)(=O)c2ccc(C)c(C(N)=O)c2)c1", "max response": "-1.67% (inactive)"}, {"smiles": "COc1ccc(-c2cn(-c3ccc(OC)cc3)c(=S)[nH]2)cc1", "max response": "37.9% (active)"}, {"smiles": "CCc1ccc(NC(=O)CN2C(=O)CSC2=O)cc1", "max response": "24.5% (active)"}, {"smiles": "CCCc1c(C(=O)O)cnn1-c1ccc(Cl)cc1", "max response": "-0.801% (inactive)"}, {"smiles": "NC(=O)Nc1cccc(C(F)(F)F)c1", "max response": "0.977% (inactive)"}, {"smiles": "Cc1cccc(NC(=O)Cc2ccc(Br)cc2)n1", "max response": "33.4% (active)"}, {"smiles": "O=C(NCCCn1ccnc1)C1CCCN(S(=O)(=O)c2cc(Cl)ccc2Cl)C1", "note": "(stereo not given)", "max response": "-4.82% (inactive)"}, {"smiles": "CCOC(=O)CSc1nc2ccc(C)cc2n2cnnc12", "max response": "7.14% (inactive)"}, {"smiles": "O=C1/C(=C/c2cccs2)CCc2ccccc21", "max response": "62.8% (active)"}, {"smiles": "O=C(Nc1ccc(S(=O)(=O)N2CCCC2)cc1Cl)C1=COCCO1", "max response": "-1.75% (inactive)"}, {"smiles": "CC1C(=O)N(Cc2ccccc2)c2ccccc2N1C(=O)c1ccccc1", "note": "(stereo not given)", "max response": "5.44% (inactive)"}, {"smiles": "COc1ccc(C(C(=O)NCC2CCCO2)N(C(=O)Cn2nnc3ccccc32)c2ccc(NC(C)=O)cc2)cc1OC", "note": "(stereo not given)", "max response": "-1.07% (inactive)"}, {"smiles": "CCN(CC)CCN1C(=O)C(=O)/C(=C(/O)c2ccccc2)C1c1ccccc1F", "note": "(stereo not given)", "max response": "-1.86% (inactive)"}, {"smiles": "CCc1ccc2nc3sc(C(=O)Nc4nnc(CC)s4)c(N)c3cc2c1", "max response": "17.3% (inactive)"}, {"smiles": "CC(C)c1ccc(NC(=O)NC2CCCCC2)cc1", "max response": "44.1% (active)"}, {"smiles": "Oc1ccc(Cl)cc1/C=N/c1nc2ccccc2[nH]1", "max response": "23.3% (inactive)"}, {"smiles": "Cc1nn(CC(=O)Nc2ccc(F)cc2)c(=O)c2ccccc12", "max response": "6.83% (inactive)"}, {"smiles": "CCCOc1ccc(NC(=O)C2CCCNC2=O)cc1", "note": "(stereo not given)", "max response": "16.5% (inactive)"}, {"smiles": "NC(=O)C1CC(=O)N(c2ccc(OCC(=O)NCc3ccccc3)cc2)C1", "note": "(stereo not given)", "max response": "-2.39% (inactive)"}, {"smiles": "COc1ccc(NC(=S)N2CCCC(CO)C2)c(OC)c1", "note": "(stereo not given)", "max response": "-1.58% (inactive)"}, {"smiles": "Cc1ccc(C(=O)NNC2=Nc3cc([N+](=O)[O-])ccc3OC2)cc1", "max response": "20.2% (active)"}, {"smiles": "CCN(CC)CCCNC(=O)c1cn(C)c2ccc(S(=O)(=O)N(C)C3CCCCC3)cc2c1=O", "max response": "-5.84% (inactive)"}, {"smiles": "COc1ccc(N(Cc2cc3cc(OC)ccc3[nH]c2=O)S(C)(=O)=O)cc1", "max response": "-1.64% (inactive)"}, {"smiles": "COc1cc2c(cc1OC)/C(=C/C(=O)c1ccc(NC(C)=O)cc1)NCC2", "max response": "-5.05% (inactive)"}, {"smiles": "COc1cc(-c2noc(C3CCCN(S(=O)(=O)c4cccc(Cl)c4)C3)n2)cc(OC)c1OC", "note": "(stereo not given)", "max response": "-4.41% (inactive)"}]}]}
